According to PubChem BioAssay AID1159580 (chemical genetic matrix, 2015):
The whole screen tested about 5,500 compounds, of which about 2,000 (36%) were called active. Not shown: some 18% with an inconclusive outcome. Cut-off read from the data, not from the text of the source: active = normalized growth mostly below about 0.91 (no sharp cut-off); inconclusive = no clear call, values can overlap the other calls; inactive = mostly above about 0.92. Some of the results follow.

Assay: chemical genetic growth profiling, strain panel (AID 1159580);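 note: tested at 20 µM; growth read once vehicle control cultures reached saturation at 30 °C; 1 = growth at the plate median or of vehicle wells; lower values mean less growth of the strain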
Conditions: S. cerevisiae deletion strains, growth OD

Measured: normalized growth

C[C@@H]1OC(O[C@H]2[C@H](OC(=O)[C@]34CCC(C)(C)CC3C3=CCC5[C@@]6(C)CC[C@H](OC7O[C@@H](C)[C@H](O[C@@H]8OC[C@@H](O)[C@H](O)[C@H]8O)[C@@H](O)[C@H]7O)C(C)(C)C6CC[C@@]5(C)[C@]3(C)CC4O)OC[C@H](O)[C@H]2O)[C@H](O)[C@H](O)[C@H]1O[C@@H]1O[C@H](CO)[C@@H](O)[C@H](O)[C@H]1O (some centres not stated)
active: locus YDL035C, strain GPR1, stronger effect = lower value 0.785 | locus YDL134C, strain PPH21, stronger effect = lower value 0.883 | locus YDL192W, strain arf1, stronger effect = lower value 0.825 | locus YDR162C, strain NBP2, stronger effect = lower value 0.0581 | locus YDR388W, stronger effect = lower value 0.918 | locus YER155C, strain BEM2, stronger effect = lower value 1.12 [resistant] | locus YER167W, strain BCK2, stronger effect = lower value 0.895 | locus YHR030C, strain SLT2, stronger effect = lower value 0.323 | locus YJL095W, strain BCK1, stronger effect = lower value 0.33 | locus YKL009W, strain mrt4, stronger effect = lower value 0.876 | locus YKL085W, strain MDH1 (second series), stronger effect = lower value 0.904 | locus YKL085W, strain MDH1, stronger effect = lower value 0.904 | locus YKR001C, strain vps1, stronger effect = lower value 0.721 | locus YLR371W, strain rom2, stronger effect = lower value 0.714 | locus YLR418C, strain cdc73, stronger effect = lower value 0.745 | locus YML032C, strain rad52, stronger effect = lower value 0.824 | locus YMR223W, strain ubp8, stronger effect = lower value 0.895 | locus YMR307W, strain GAS1, stronger effect = lower value 0.212 | locus YNL250W, strain rad50, stronger effect = lower value 0.891 | locus YNL298W, strain CLA4, stronger effect = lower value 0.838 | locus YNR052C, strain pop2, stronger effect = lower value 0.815 | locus YOL012C, strain htz1 2.15 [resistant] | locus YOR061W, strain CKA2, stronger effect = lower value 0.59 | locus YOR184W, strain ser1, stronger effect = lower value 0.79 | locus YPR167C, strain met16, stronger effect = lower value 0.861
inactive: locus YBR021W, strain FUR4, stronger effect = lower value 0.963 | locus YBR229C, strain ROT2, stronger effect = lower value 0.967 | locus YCL029C, strain bik1, stronger effect = lower value 1.01 | locus YDL074C, strain BRE1, stronger effect = lower value 0.885 | locus YDL101C, strain DUN1, stronger effect = lower value 0.984 | locus YDL185W, strain tfp1, stronger effect = lower value 0.974 | locus YDR101C, strain arx1, stronger effect = lower value 0.985 | locus YDR318W, strain mcm21, stronger effect = lower value 0.917 | locus YDR502C, strain sam2, stronger effect = lower value 0.936 | locus YEL061C, strain CIN8, stronger effect = lower value 0.95 | locus YER110C, stronger effect = lower value 0.996 | locus YGL078C, strain dbp3, stronger effect = lower value 0.929 | locus YGL086W, strain mad1, stronger effect = lower value 0.977 | locus YGL248W, strain PDE1, stronger effect = lower value 0.993 | locus YGR135W, strain pre9, stronger effect = lower value 0.978 | locus YGR252W, strain gcn5, stronger effect = lower value 0.934 | locus YHR079C, strain IRE1 (second series), stronger effect = lower value 0.975 | locus YHR094C, strain hxt1, stronger effect = lower value 0.982 | locus YHR129C, strain ARP1, stronger effect = lower value 0.923 | locus YHR200W, strain rpn10, stronger effect = lower value 0.974 | locus YIL066C, strain RNR3, stronger effect = lower value 0.912 | locus YIL073C, strain SPO22, stronger effect = lower value 0.936 | locus YIL125W, strain kgd1, stronger effect = lower value 0.958 | locus YIR030C, strain dcg1, stronger effect = lower value 0.969 | locus YJL134W, strain LCB3, stronger effect = lower value 1.04 | locus YJL168C, strain set2, stronger effect = lower value 1.01 | locus YJL187C, strain SWE1 (second series), stronger effect = lower value 0.925 | locus YJR043C, strain POL32, stronger effect = lower value 0.858 | locus YJR075W, strain HOC1, stronger effect = lower value 0.957 | locus YKL068W, stronger effect = lower value 0.949 | locus YLR039C, strain RIC1, stronger effect = lower value 0.842 | locus YLR058C, strain SHM2, stronger effect = lower value 0.972 | locus YLR102C, strain apc9, stronger effect = lower value 0.982 | locus YLR262C, strain YPT6, stronger effect = lower value 0.709 | locus YLR268W, strain sec22, stronger effect = lower value 0.966 | locus YLR330W, strain CHS5, stronger effect = lower value 0.993 | locus YLR342W, strain FKS1 (second series), stronger effect = lower value 0.927 | locus YML016C, strain PPZ1, stronger effect = lower value 1 | locus YML124C, strain tub3, stronger effect = lower value 0.993 | locus YMR078C, strain ctf18, stronger effect = lower value 0.987 | locus YNL067W, strain RPL9B, stronger effect = lower value 0.983 | locus YNL128W, strain TEP1, stronger effect = lower value 0.887 | locus YNL153C, strain GIM3, stronger effect = lower value 0.958 | locus YNL233W, strain BNI4, stronger effect = lower value 0.997 | locus YNL271C, strain bni1, stronger effect = lower value 1 | locus YNL307C, strain MCK1, stronger effect = lower value 0.991 | locus YOL147C, strain pex11, stronger effect = lower value 0.986 | locus YOR069W, strain VPS5, stronger effect = lower value 1.01 | locus YOR136W, strain idh2, stronger effect = lower value 0.951 | locus YOR144C, strain elg1, stronger effect = lower value 0.982 | locus YOR316C, strain cot1, stronger effect = lower value 0.984 | locus YPL055C, strain LGE1, stronger effect = lower value 0.841 | locus YPL241C, strain CIN2, stronger effect = lower value 0.989 | locus YPR119W, strain clb2, stronger effect = lower value 0.988 | locus YPR141C, strain kar3, stronger effect = lower value 0.981 | locus YPR163C, strain tif3, stronger effect = lower value 0.935 | strain wtn01, stronger effect = lower value 0.955
